Results from the supplement of paper PMC10849652.
The full data set covers some 8,800 targets. This sample favours those with a hit. About 0.5% of all pairs of compound and target were hits.

Columns and labels:
Experiment in all cases: log2 fold change, soluble protein after heating vs DMSO (PISA); higher = thermal stabilisation; K562 lysate, 10 uM; active = over 0.2 and 3.5 SD of the protein, either way, in both replicates (recomputed)
vemurafenib = compound: CCCS(=O)(=O)Nc1ccc(F)c(C(=O)c2c[nH]c3ncc(-c4ccc(Cl)cc4)cc23)c1F [vemurafenib]
How it was run: (§1)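 Log-two fold change in thermal stability relative to solvent controls is reported from duplicates. For each sample, crude K562 extract from dounce-homogenised pellets in PBS pH 7.4 with 1 mM MgCl2, at 1 mg/mL protein, was treated with 10 μM compound for 30 min. Aliquots heated for 3 min across 48°C-58°C were pooled, brought to 0.5% NP-40 at 4°C and cleared at 21,000xg for 90 min. The supernatant was quantified by TMTpro 16plex LC-MS/MS with channel sums equalised.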

[1] = compound: CCCS(=O)(=O)Nc1ccc(F)c(C(=O)c2c[nH]c3ncc(Cl)cc23)c1F
How it was run: as §1

barasertib = compound: CCN(CCCOc1ccc2c(Nc3cc(CC(=O)Nc4cccc(F)c4)[nH]n3)ncnc2c1)CCOP(=O)(O)O [barasertib]
How it was run: as §1

[2] = compound: CC[C@@H]1C(=O)N(C)c2cnc(Nc3ccc(C(=O)NC4CCN(C)CC4)cc3OC)nc2N1C1CCCC1
How it was run: as §1

volasertib = compound: CC[C@@H]1C(=O)N(C)c2cnc(Nc3ccc(C(=O)N[C@H]4CC[C@H](N5CCN(CC6CC6)CC5)CC4)cc3OC)nc2N1C(C)C [volasertib]
How it was run: as §1

[3] = compound: CCn1c(C(=O)N(C2CC2)C2CC2)cc2c3c(ncn3C)c(Nc3cc(C)n(C)n3)nc21
How it was run: as §1

[4] = compound: CCn1cc(-c2ccnc3[nH]c(-c4cccc(CN(C)C)c4)cc23)c(-c2ccc(NC(=O)N(C)C)cc2)n1
How it was run: as §1

[5] = compound: CN1CCC(CNc2ccc3ncc(-c4cccc(OC(F)(F)F)c4)n3n2)CC1
How it was run: as §1

saracatinib = compound: CN1CCN(CCOc2cc(OC3CCOCC3)c3c(Nc4c(Cl)ccc5c4OCO5)ncnc3c2)CC1 [saracatinib]
How it was run: as §1

sotrastaurin = compound: CN1CCN(c2nc(C3=C(c4c[nH]c5ccccc45)C(=O)NC3=O)c3ccccc3n2)CC1 [sotrastaurin]
How it was run: as §1

alvocidib = compound: CN1CC[C@H](c2c(O)cc(O)c3c(=O)cc(-c4ccccc4Cl)oc23)[C@H](O)C1 [alvocidib]
How it was run: as §1

Tubastatin A = compound: CN1CCc2c(c3ccccc3n2Cc2ccc(C(=O)NO)cc2)C1 [Tubastatin A]
How it was run: as §1

[6] = compound: CNC(=O)C1=CC=CC=C1NC2=NC(=NC=C2Cl)NC3=C(C=C(C=C3)N4CCOCC4)OC
How it was run: as §1

defactinib = compound: CNC(=O)c1ccc(Nc2ncc(C(F)(F)F)c(NCc3nccnc3N(C)S(C)(=O)=O)n2)cc1 [defactinib]
How it was run: as §1

[7] = compound: CNc1nc(-c2ccc3c(N)n[nH]c3c2)cc(N2C[C@@H](C(=O)NC3CCCCC3)CC[C@H]2C)n1
How it was run: as §1

encorafenib = compound: COC(=O)N[C@@H](C)CNc1nccc(-c2cn(C(C)C)nc2-c2cc(Cl)cc(NS(C)(=O)=O)c2F)n1 [encorafenib]
How it was run: as §1

[8] = compound: COC(=O)[C@H](CCSC)NC(=O)C1=C(C=C(C=C1)NC[C@H](CS)N)C2=CC=CC=C2
How it was run: as §1

alisertib = compound: COc1cc(Nc2ncc3c(n2)-c2ccc(Cl)cc2C(c2c(F)cccc2OC)=NC3)ccc1C(=O)O [alisertib]
How it was run: as §1

[9] = compound: COc1cc2nc(-c3cc(F)ccc3O)nc(N[C@@H]3CNC[C@H]3C(C)(C)O)c2cc1OC
How it was run: as §1

gefitinib = compound: COc1cc2ncnc(Nc3ccc(F)c(Cl)c3)c2cc1OCCCN1CCOCC1 [gefitinib]
How it was run: as §1

Measured: log2 fold change

PIP4K2A (UniProt P48426)
inactive: vemurafenib 0 | [1] -0.009 | barasertib -0.051 | volasertib 0.087 | [3] 0.073 | [4] -0.035 | [5] 0.155 | saracatinib 0.036 | sotrastaurin 0.02 | Tubastatin A -0.048 | [6] 0.006 | defactinib 0.065 | [7] -0.035 | encorafenib 0.141 | [8] -0.071 | alisertib 0.01 | [9] 0.005 | gefitinib 0.037
active: [2] 0.31 | alvocidib 0.279

PFKFB3 isoform 4 (UniProt Q16875)
inactive: vemurafenib -0.022 | [1] 0.134 | barasertib 0.003 | [2] -0.003 | volasertib 0.067 | [3] 0.037 | [4] 0.003 | [5] -0.046 | saracatinib -0.024 | sotrastaurin 0.034 | alvocidib -0.012 | Tubastatin A -0.05 | [6] 0.058 | defactinib -0.006 | [7] 0.012 | encorafenib 0.041 | [8] -0.137 | alisertib -0.01 | [9] 0 | gefitinib -0.01

PRKCB isoform 2 (UniProt P05771)
inactive: vemurafenib 0.045 | [1] -0.024 | barasertib -0.017 | [2] -0.01 | volasertib -0.062 | [3] 0.002 | [4] 0.073 | [5] -0.077 | saracatinib -0.023 | alvocidib -0.004 | Tubastatin A 0.054 | [6] -0.029 | defactinib -0.019 | [7] 0.03 | encorafenib 0.057 | [8] -0.203 | alisertib 0.039 | [9] 0.148 | gefitinib 0.008
active: sotrastaurin 0.505

PCBP3 (UniProt P57721)
Sequence of UniProt P57721 (P57721 whole entry, looked up): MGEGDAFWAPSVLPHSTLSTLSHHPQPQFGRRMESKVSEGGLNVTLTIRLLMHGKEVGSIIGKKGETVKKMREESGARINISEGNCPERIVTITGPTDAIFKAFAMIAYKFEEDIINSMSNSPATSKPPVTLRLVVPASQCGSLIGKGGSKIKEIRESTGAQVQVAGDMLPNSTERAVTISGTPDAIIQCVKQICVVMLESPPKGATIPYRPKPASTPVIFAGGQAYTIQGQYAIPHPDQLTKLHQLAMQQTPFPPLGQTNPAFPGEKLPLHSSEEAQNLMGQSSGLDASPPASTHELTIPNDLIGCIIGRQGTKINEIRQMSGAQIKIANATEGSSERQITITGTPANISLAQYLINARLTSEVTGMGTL
inactive: vemurafenib 0.021 | [1] -0.007 | barasertib -0.007 | [2] -0.003 | volasertib 0.006 | [3] -0.011 | [4] -0.062 | [5] 0.032 | saracatinib 0.014 | sotrastaurin -0.047 | alvocidib -0.015 | Tubastatin A 0.005 | [6] 0.022 | defactinib -0.039 | [7] 0.042 | encorafenib -0.006 | [8] -0.023 | alisertib 0.019 | [9] 0.015 | gefitinib -0.023

PIKFYVE (UniProt Q9Y2I7)
Sequence of UniProt Q9Y2I7 (Q9Y2I7 whole entry, looked up): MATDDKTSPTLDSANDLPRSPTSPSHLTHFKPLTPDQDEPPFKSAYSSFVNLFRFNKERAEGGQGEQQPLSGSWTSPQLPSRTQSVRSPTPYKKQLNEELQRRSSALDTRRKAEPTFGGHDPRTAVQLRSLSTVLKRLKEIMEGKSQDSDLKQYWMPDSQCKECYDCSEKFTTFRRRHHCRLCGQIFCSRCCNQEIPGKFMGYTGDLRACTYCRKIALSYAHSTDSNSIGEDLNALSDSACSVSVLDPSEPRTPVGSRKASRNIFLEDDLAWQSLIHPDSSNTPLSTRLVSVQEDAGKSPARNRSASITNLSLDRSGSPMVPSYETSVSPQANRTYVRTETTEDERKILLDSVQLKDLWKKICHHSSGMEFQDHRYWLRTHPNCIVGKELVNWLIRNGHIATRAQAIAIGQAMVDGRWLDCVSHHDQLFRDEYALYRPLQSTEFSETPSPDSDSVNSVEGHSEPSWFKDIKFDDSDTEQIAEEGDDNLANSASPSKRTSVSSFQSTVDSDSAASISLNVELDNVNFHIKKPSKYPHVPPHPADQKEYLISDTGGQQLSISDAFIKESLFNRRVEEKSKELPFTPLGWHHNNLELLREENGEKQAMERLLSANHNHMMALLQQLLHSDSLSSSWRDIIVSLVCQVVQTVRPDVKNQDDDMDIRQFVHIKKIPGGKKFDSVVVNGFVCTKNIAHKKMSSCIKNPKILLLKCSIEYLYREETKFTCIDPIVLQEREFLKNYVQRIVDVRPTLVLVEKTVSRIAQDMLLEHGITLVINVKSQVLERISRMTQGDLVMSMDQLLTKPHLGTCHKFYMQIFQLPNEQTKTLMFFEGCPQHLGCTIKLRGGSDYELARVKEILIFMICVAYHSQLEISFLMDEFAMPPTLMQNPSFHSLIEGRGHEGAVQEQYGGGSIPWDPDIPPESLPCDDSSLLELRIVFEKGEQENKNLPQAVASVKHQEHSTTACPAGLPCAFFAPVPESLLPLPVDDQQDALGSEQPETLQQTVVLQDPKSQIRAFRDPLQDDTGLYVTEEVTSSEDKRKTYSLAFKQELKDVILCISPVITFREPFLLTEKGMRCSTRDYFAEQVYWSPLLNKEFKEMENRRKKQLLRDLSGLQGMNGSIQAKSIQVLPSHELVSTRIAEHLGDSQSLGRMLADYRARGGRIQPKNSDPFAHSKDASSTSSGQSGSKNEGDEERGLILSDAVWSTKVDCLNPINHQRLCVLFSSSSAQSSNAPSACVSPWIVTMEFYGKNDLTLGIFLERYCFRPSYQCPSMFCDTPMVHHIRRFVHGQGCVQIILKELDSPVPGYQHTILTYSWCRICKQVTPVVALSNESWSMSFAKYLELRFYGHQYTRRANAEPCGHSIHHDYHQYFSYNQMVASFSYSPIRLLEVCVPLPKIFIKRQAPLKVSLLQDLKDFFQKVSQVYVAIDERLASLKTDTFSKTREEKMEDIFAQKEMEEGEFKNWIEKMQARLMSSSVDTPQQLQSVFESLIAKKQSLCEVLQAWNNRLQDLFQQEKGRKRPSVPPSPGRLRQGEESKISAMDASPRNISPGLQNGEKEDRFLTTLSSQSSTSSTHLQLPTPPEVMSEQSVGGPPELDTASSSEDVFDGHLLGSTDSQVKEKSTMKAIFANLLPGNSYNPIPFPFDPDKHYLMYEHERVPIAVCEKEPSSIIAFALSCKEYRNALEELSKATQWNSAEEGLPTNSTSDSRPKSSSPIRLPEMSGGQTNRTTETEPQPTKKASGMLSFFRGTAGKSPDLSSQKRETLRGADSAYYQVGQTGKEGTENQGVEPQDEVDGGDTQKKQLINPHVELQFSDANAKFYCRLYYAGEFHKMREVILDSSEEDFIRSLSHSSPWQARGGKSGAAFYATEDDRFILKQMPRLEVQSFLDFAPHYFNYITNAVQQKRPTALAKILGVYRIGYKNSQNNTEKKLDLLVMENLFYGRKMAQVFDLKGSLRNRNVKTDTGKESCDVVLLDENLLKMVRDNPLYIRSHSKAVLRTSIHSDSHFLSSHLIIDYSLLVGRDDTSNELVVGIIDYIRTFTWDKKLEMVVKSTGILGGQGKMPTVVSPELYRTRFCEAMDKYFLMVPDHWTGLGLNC
inactive: vemurafenib -0.022 | [1] 0.042 | barasertib 0.26 | [2] -0.036 | volasertib -0.047 | [3] 0.04 | [4] -0.056 | [5] 0.038 | saracatinib 0.054 | sotrastaurin 0.038 | alvocidib -0.049 | Tubastatin A -0.126 | [6] 0.032 | defactinib 0.078 | [7] -0.031 | encorafenib 0.044 | [8] 0.088 | alisertib 0.031 | [9] 0.004 | gefitinib -0.005

PDCD6IP isoform 2 (UniProt Q8WUM4)
Sequence of UniProt Q8WUM4 (Q8WUM4 whole entry, looked up): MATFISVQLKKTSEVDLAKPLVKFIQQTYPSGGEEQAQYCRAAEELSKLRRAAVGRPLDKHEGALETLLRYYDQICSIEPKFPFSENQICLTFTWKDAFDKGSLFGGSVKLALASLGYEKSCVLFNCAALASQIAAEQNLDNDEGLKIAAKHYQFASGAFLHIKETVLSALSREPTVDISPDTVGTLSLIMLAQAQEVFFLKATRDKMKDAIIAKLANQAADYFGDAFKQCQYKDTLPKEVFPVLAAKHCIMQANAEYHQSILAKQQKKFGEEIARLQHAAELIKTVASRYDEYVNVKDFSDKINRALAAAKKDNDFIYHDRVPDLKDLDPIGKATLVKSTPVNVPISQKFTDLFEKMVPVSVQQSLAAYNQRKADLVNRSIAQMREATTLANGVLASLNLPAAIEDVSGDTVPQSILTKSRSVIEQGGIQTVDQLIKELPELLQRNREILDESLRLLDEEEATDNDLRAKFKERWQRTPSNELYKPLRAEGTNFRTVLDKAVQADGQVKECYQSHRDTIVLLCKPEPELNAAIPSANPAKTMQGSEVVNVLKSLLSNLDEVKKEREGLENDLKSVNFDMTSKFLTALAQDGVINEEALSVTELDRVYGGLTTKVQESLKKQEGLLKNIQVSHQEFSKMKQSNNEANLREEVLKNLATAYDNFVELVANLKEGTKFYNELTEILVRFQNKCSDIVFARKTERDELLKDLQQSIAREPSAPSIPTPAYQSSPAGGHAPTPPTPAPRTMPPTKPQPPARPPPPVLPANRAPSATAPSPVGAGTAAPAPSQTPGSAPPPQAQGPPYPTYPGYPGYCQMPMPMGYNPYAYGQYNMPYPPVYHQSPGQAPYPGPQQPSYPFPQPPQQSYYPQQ
inactive: vemurafenib -0.018 | [1] -0.005 | barasertib -0.008 | [2] -0.036 | volasertib -0.022 | [3] 0.032 | [4] 0.071 | [5] -0.054 | saracatinib 0.011 | sotrastaurin 0.003 | alvocidib 0.033 | Tubastatin A -0.088 | [6] -0.005 | defactinib -0.022 | [7] -0.02 | encorafenib -0.01 | [8] 0.188 | alisertib 0.014 | [9] 0.003 | gefitinib -0.003

PDE4DIP isoform 4 (UniProt Q5VU43)
inactive: vemurafenib 0.027 | [1] 0.011 | barasertib 0.092 | [2] 0.046 | volasertib 0.025 | [3] 0.04 | [4] -0.04 | [5] -0.005 | saracatinib 0.034 | sotrastaurin -0.014 | alvocidib -0.038 | Tubastatin A 0.004 | [6] -0.003 | defactinib -0.018 | [7] 0.036 | encorafenib 0.006 | [8] 0.004 | alisertib 0.023 | [9] -0.007 | gefitinib -0.059

PTGES2 (UniProt Q9H7Z7)
active: vemurafenib 0.547
inactive: [1] 0.06 | barasertib -0.107 | [2] -0.108 | volasertib 0.159 | [3] -0.053 | [4] -0.003 | [5] -0.18 | saracatinib -0.029 | sotrastaurin 0.058 | alvocidib 0.015 | Tubastatin A -0.169 | [6] 0.122 | defactinib -0.075 | [7] 0.322 | encorafenib -0.127 | [8] 0.098 | alisertib -0.026 | [9] -0.248 | gefitinib 0.245

PRKAB2 (UniProt O43741)
Sequence of UniProt O43741 (O43741 whole entry, looked up): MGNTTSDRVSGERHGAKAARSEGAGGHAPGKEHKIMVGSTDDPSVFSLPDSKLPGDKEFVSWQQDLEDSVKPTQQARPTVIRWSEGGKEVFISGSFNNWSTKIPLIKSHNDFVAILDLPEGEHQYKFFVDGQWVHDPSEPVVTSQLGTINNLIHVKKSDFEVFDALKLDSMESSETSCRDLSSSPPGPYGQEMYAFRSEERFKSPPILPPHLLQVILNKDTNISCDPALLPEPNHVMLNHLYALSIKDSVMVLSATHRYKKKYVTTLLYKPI
inactive: vemurafenib 0.022 | [1] 0.104 | barasertib -0.081 | [2] 0 | volasertib -0.05 | [3] -0.094 | [5] 0.303 | saracatinib 0.029 | sotrastaurin 0.026 | alvocidib -0.122 | Tubastatin A -0.016 | [6] 0.286 | defactinib 0.057 | [7] 0.062 | encorafenib -0.04 | [8] -0.09 | alisertib -0.062 | [9] 0.058 | gefitinib -0.126
active: [4] -0.85

PRAME (UniProt P78395)
Sequence of UniProt P78395 (P78395 whole entry, looked up): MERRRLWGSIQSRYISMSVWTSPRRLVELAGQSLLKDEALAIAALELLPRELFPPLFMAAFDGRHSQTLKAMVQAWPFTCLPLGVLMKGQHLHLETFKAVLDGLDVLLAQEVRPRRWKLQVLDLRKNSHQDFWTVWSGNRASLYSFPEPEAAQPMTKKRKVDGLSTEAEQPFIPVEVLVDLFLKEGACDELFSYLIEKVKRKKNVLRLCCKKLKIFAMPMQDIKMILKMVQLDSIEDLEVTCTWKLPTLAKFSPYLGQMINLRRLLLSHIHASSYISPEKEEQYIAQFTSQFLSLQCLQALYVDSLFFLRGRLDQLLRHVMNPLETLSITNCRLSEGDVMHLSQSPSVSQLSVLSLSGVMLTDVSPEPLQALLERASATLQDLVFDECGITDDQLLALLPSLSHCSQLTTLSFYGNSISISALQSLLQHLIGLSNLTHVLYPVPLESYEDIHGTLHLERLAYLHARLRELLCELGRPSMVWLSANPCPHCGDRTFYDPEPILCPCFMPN
inactive: vemurafenib 0.028 | [1] -0.012 | barasertib 0.003 | [2] -0.086 | volasertib -0.009 | [3] 0.017 | [4] -0.058 | [5] 0.011 | saracatinib 0 | sotrastaurin 0.018 | alvocidib 0.034 | Tubastatin A -0.111 | [6] 0.024 | defactinib 0.006 | [7] -0.006 | encorafenib -0.001 | [8] 0.13 | alisertib 0.014 | [9] 0.009 | gefitinib -0.007

PRKACB isoform 2 (UniProt P22694)
active: [9] 0.51
inactive: vemurafenib -0.077 | [1] -0.016 | barasertib 0.013 | [2] -0.021 | volasertib -0.01 | [3] -0.072 | [4] -0.021 | [5] 0.125 | saracatinib 0.012 | sotrastaurin 0.175 | alvocidib 0.006 | Tubastatin A 0.003 | [6] 0.011 | defactinib 0.117 | [7] 0.118 | encorafenib -0.018 | [8] -0.05 | alisertib 0 | gefitinib 0.006

PRC1 (UniProt O43663)
active: [8] 0.255
inactive: vemurafenib 0.048 | [1] 0.03 | barasertib 0.063 | [2] -0.057 | volasertib -0.028 | [3] 0 | [4] -0.004 | [5] -0.094 | saracatinib 0.025 | sotrastaurin 0.005 | alvocidib 0.002 | Tubastatin A -0.157 | [6] 0.043 | defactinib -0.012 | [7] 0.012 | encorafenib 0.031 | alisertib 0.045 | [9] -0.032 | gefitinib 0.049

PPP4R2 (UniProt Q9NY27)
Sequence of UniProt Q9NY27 (Q9NY27 whole entry, looked up): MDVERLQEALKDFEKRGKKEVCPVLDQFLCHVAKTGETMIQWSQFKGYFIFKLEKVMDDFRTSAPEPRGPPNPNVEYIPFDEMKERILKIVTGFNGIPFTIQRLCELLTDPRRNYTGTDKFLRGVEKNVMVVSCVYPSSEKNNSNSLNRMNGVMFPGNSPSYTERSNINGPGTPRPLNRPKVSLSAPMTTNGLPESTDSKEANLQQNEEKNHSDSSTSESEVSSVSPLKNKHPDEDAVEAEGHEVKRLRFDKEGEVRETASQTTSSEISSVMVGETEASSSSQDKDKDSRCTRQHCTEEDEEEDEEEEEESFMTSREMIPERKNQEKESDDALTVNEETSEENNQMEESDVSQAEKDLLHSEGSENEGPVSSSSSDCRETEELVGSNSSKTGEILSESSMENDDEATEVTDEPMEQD
inactive: vemurafenib -0.033 | [1] 0.026 | barasertib -0.041 | [2] 0.057 | volasertib -0.014 | [3] -0.042 | [4] 0.21 | [5] 0.028 | saracatinib -0.007 | sotrastaurin 0.006 | alvocidib 0.021 | Tubastatin A 0.013 | [6] 0.018 | defactinib 0.015 | [7] 0.014 | encorafenib 0.025 | [8] -0.014 | alisertib -0.058 | [9] -0.002 | gefitinib -0.01

POLR2G (UniProt P62487)
inactive: vemurafenib -0.014 | [1] 0.02 | barasertib -0.003 | [2] 0.03 | volasertib 0.023 | [3] 0 | [4] 0.025 | [5] 0.05 | saracatinib 0.016 | sotrastaurin 0.011 | alvocidib -0.034 | Tubastatin A 0.012 | [6] 0.038 | defactinib 0.027 | [7] 0.019 | encorafenib 0.007 | [8] -0.032 | alisertib 0.016 | [9] 0.017 | gefitinib -0.01

PPME1 isoform 4 (UniProt Q9Y570)
Sequence of UniProt Q9Y570 (Q9Y570 whole entry, looked up): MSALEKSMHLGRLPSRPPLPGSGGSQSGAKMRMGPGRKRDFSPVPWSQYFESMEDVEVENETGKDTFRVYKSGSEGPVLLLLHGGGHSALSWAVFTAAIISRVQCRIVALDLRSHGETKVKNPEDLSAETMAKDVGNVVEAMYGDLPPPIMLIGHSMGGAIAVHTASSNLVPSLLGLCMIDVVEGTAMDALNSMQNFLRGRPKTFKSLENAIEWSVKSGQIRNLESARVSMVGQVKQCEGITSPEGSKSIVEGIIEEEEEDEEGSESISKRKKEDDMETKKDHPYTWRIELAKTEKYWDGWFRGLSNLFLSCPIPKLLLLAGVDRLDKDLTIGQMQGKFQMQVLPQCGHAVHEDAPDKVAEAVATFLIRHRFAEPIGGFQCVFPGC
inactive: vemurafenib 0.005 | [1] 0.003 | barasertib -0.045 | [2] -0.006 | volasertib 0.016 | [3] 0.028 | [4] -0.015 | [5] 0.008 | saracatinib -0.01 | sotrastaurin -0.008 | alvocidib 0.01 | Tubastatin A 0.024 | [6] 0.008 | defactinib 0.024 | [7] 0.002 | encorafenib -0.001 | [8] -0.066 | alisertib 0.031 | [9] 0.005 | gefitinib 0.002

PFKP (UniProt Q01813)
inactive: vemurafenib -0.047 | [1] -0.056 | barasertib 0.018 | [2] -0.005 | volasertib 0.015 | [3] -0.007 | [4] 0.052 | [5] -0.033 | saracatinib 0.008 | sotrastaurin -0.025 | alvocidib 0.019 | Tubastatin A 0.031 | [6] 0.029 | defactinib -0.009 | [7] -0.016 | encorafenib -0.041 | [8] -0.001 | alisertib -0.004 | [9] 0.009 | gefitinib -0.006
